# Screens deposited in PubChem by several laboratories.
# Sampled rows, rich in hits. Any-hit rate of the full collection: about 1.5%.
# B2AR ag = human beta-2 adrenergic receptor agonism by FAP; Am2.2-beta2AR cells, FAP receptor internalization, flow cytometry; P07550; response, % (concentration not given with the values); 340,000 compounds, 0.43% hits;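 active = response above a set limit, near 3 SD of response in nonfluorescent compounds, cut at about 42% in these data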
# TLR4 MyD88 comp = TLR4-MyD88 interaction inhibition in cells; O00206+Q99836; HeLa CL3-4 TLR4/MyD88 BLA complementation, FRET ratio; inhibition, % at 8.4 µM; 200,000 compounds, 0.18% hits; in the data active = inhibition above about 25%;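 note: 0% = vehicle and 100% = reference inhibitor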
# NOD2-RIPK2 inh = blocks binding of human NOD2 to RIPK2; O43353; CHO BLA complementation NOD2-RIPK2, CCF4 ratio; inhibition, % at 4.98 µM; 360,000 compounds, 0.38% hits; in the data active = inhibition above about 21%;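 note: 0% = vehicle only and 100% = reference blocker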
# Target sequence (O43353 whole entry, looked up): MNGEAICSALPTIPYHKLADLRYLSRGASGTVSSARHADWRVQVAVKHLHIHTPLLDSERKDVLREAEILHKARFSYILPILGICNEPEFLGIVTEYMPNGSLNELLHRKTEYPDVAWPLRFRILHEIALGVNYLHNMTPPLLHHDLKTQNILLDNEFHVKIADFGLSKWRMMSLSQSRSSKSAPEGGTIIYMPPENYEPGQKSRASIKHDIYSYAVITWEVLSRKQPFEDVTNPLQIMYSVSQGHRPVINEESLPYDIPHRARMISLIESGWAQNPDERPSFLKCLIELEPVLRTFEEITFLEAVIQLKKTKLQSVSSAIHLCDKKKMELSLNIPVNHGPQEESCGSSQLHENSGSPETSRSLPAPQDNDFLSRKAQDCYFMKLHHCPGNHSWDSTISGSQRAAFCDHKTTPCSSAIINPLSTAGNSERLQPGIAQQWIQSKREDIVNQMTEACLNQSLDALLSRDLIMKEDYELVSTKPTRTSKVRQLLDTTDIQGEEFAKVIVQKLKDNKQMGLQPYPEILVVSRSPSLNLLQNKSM
# NTR1 ag = NTR1 (human) agonism; P30989; NTR1-U2OS beta-arrestin-GFP spot imaging, agonist mode; activation, % at 20 µM; 330,000 compounds, 0.17% hits; AID 493036;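 active = activation at or above 40% of the spot to cytoplasm intensity ratio, with at least 20 cells analyzed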;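 note: 0% = DMSO without peptide and 100% = 100 nM NTR1 peptide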
# TLR9-MyD88 inh = TLR9-MyD88 interaction inhibition | Q9NR96+Q99836 | CHO BLA complementation TLR9-MyD88, CCF4 FRET ratio | inhibition, % at 4.98 µM | 340,000 compounds, 0.21% hits | AID 504734;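 active = inhibition above the mean over all tested compounds plus 3 SD, cut at about 21% in these data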;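 note: 0% = DMSO only wells and 100% = clavulanate BLA inhibitor control wells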
# ABHD5 PLIN5 PPI = blocks binding of human ABHD5 to perilipin-5. Q00G26+Q8WTS1. Split G. princeps luciferase complementation, luminescence, 4 h. inhibition, % at 4 µM. 360,000 compounds, 0.78% hits;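 active = inhibition above the mean inhibition across every tested compound plus 3 SD, cut at about 22% in these data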;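 note: 0% = DMSO only wells and the 100% control is not disclosed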
# The depositor's hits bear a star; nt = not tested or not shown.
SMILES,B2AR ag,TLR4 MyD88 comp,NOD2-RIPK2 inh,NTR1 ag,TLR9-MyD88 inh,ABHD5 PLIN5 PPI
C=C1C(=O)C=C2CN(C(=O)c3ccccc3)[C@@](Cc3ccc(F)cc3)(C(=O)OC)[C@@H]12,79*,-8,48*,2,9,75*
COc1cccc(/C=N/NC(=O)CNC(=O)COc2ccccc2)c1O,8,nt,2,30,0,3
COc1ccc(NS(=O)(=O)c2ccc(N3CCOCC3)c(NC(=O)C(C)C)c2)cc1,6,-7,2,0,15,-3
Cc1cccnc1C1=NOC(Cc2ccccc2)C(=O)N1Cc1ccc2c(c1)OCO2 (centres undefined),nt,nt,1,nt,nt,-2
COc1ccc(NC(=O)/C(C#N)=C\c2ccc(N3CCOCC3)o2)cc1,-6,-12,4,-2,6,13
Cc1ccc2nc(SCC(=O)O)nc(C)c2c1,0,7,-6,0,6,22*
CCN1CCN(Cc2ccc(NC(=O)c3ccc(C)c(NC(=O)c4cncc(-c5cccs5)c4)c3)cc2C(F)(F)F)CC1,13,nt,29*,nt,7,26*
CC1=C(C)/C(=N\OS(=O)(=O)c2ccccc2)C=CC1=O,41,-9,76*,24,19,62*
Cc1cc(C)nc(N/N=C/c2ccccc2OCc2ccc([N+](=O)[O-])cc2)n1,97*,-6,-16,2,-2,2
Cc1cccc2sc(NNC(=O)c3ccc(S(=O)(=O)N4CC(C)CC(C)C4)cc3)nc12 (centres undefined),48*,-3,-3,10,15,38*
COc1cc(OC)c2c(-c3cccc(-c4ccc(CO)cc4)c3)cc(=O)oc2c1,38,nt,23*,7,5,6
COC(=O)[C@]12CCCCC=C1N(CCc1ccc(OC)c(OC)c1)C(=O)[C@H](CC(=O)N1CCOCC1)C2,nt,nt,-8,nt,nt,0
COc1ccc(/C=C(/NC(=O)c2ccco2)C(=O)N2CCOCC2)cc1,49*,nt,-4,0,-12,-8
CN(CC(=O)N1CCN(c2cccc(Cl)c2)CC1)S(=O)(=O)c1cccs1,53*,-4,13,3,-5,-1
O=C(O)CCC(=O)Nc1sc2c(c1C(=O)Nc1cccc3ccccc13)CCCCC2,6,-8,0,8,-5,-18
Cc1ccc(NC(=O)Nc2nnc([C@H]3C[C@H](O)[C@@H](CO)O3)s2)cc1,nt,nt,1,nt,nt,1
CN1CCN(c2ccc(Cl)cc2NC(=O)/C=C/c2cccc(F)c2)CC1,-1,5,2,3,-1,22*
O=C(Cn1ncn2c(cc3ccccc32)c1=O)NCc1ccco1,2,-15,-2,0,3,29*
O=C(NCc1ccco1)c1cc(-c2cccs2)nc2ccccc12,-6,-5,4,4,5,9
Cn1c(CN2CCCCC2)nc2cc(NC(=O)c3ccc(Cl)cc3)ccc21,2,6,12,1,-7,-3
CNc1ccc(Br)cc(C(=O)/C=C/c2ccc(Cl)cc2Cl)c1=O,-60,-3,-2,5,8,57*
COc1ccc(C2C=C(c3ccc(Br)s3)Nc3ncnn32)cc1OC (centres undefined),nt,18,nt,-1,nt,nt
O=C(Nc1ccc2c(c1)OCO2)c1cc(C2CCCCN2S(=O)(=O)c2cccs2)on1 (centres undefined),nt,nt,4,nt,nt,-2
CN(C)CCn1c(=N)n(CC(O)c2ccc(Cl)c(Cl)c2)c2ccccc21 (centres undefined),29,16,4,-1,-1,23*
CC(C)CNC(=O)c1ccc(-c2ccc(F)c(F)c2)c2ccoc12,nt,nt,-3,nt,nt,-3
Clc1cccc(OCCN2CCN(CCOc3cccc(Cl)c3)CC2)c1,-5,-5,-6,-1,-13,23*
O=C(CC(Nc1ccccc1)C(=O)O)c1ccccc1 (centres undefined),-1,nt,-5,-2,3,23*
CC(=O)c1cccc(CN2CCCC(C(=O)Nc3ccc(-c4ccco4)cc3)C2)c1 (centres undefined),12,nt,-8,0,-19,30*
Cc1ccccc1CC(=O)Nc1ccc2c(c1)c(=O)n(C)n2-c1cccs1,nt,nt,-8,nt,nt,3
CCOC(=O)C1(C)CCCN(C(=O)c2cccc(C#N)c2)C1 (centres undefined),nt,nt,5,nt,nt,1
